Assay [1] in a line: qHTS assay to identify small molecule antagonists of the estrogen related receptor (ERR) signaling pathway - cell viability counter screen (AID 1224818). Also: series mostly up to about 46 µM. Put shortly:
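Fluorescence from CellTiter-Fluor, read 30 min after reagent addition at 37 C, measured viability of ERR cells exposed to compounds for 17.5 h. Cells had settled 6 h before dosing.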

The nature of assay [2]: qHTS assay to identify small molecule antagonists of the estrogen related receptor (ERR) signaling pathway from Tox21 library - cell viability counter screen (AID 1224834). Also: nearly all actives have a fitted effect of over 30% in size. Also: potency is read from the fitted curve at half-maximal effect. Put shortly: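 Multiplexed viability counter screen in ERR cells: 17.5 h compound exposure at 37 C, CellTiter-Fluor added, 30 min at 37 C/5% CO2, fluorescence read.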
Assay [3] is described as follows: qHTS assay to identify small molecule agonists of the constitutive androstane receptor (CAR) signaling pathway - cell viability counter screen (AID 1224836). Also: nearly all actives have a fitted effect of over 45% in size. Also: potency is read from the fitted curve at half-maximal effect. Put shortly: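 Cells were seeded and incubated 4 hrs. Compounds were added across 15 concentrations together with PK11195 at 0.75 uM final. Plates were incubated 23 hrs at 37 C. CellTiter-Fluor was added and fluorescence measured.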
On the technique in general: qHTS replaces the single test concentration by a dilution series.

Assay [4] is described as follows: qHTS assay to identify small molecule antagonists of the constitutive androstane receptor (CAR) signaling pathway - cell viability counter screen (AID 1224837). Also: nearly all actives have a fitted effect of over 45% in size. Also: potency is read from the fitted curve at half-maximal effect. An outline of the steps: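 Read-out: CellTiter-Fluor fluorescence after 23 hr at 37 C/5% CO2. Cells: HepG2 double-stable for hCAR and CYP2B6-2.2kb. Compounds tested at 15 concentrations in the presence of CITCO, final concentration 50 nM.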

Assay [5] concerns the target Nuclear receptor subfamily 1 group I member 3 (Homo sapiens) (UniProt Q14994). Nature of the assay: qHTS assay to identify small molecule antagonists of the constitutive androstane receptor (CAR) signaling pathway (AID 1224838).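 Also: HepG2 cells stably expressing hCAR with CYP2B6 luciferase reporter stimulated by CITCO; nearly all actives have a fitted effect of over 40% in size.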 Also: potency is read from the fitted curve at half-maximal effect. Put shortly:
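Read-out: ONE-Glo luciferase luminescence after 30 min at room temperature. HepG2-CYP2B6-hCAR double-stable cells, compounds in 15-point titration plus 50 nM CITCO final, 24 h at 37 C/5% CO2.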

For assay [6] the target is unchanged. The assay is described as follows: qHTS assay to identify small molecule agonists of the constitutive androstane receptor (CAR) signaling pathway (AID 1224839).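 Also: HepG2 cells stably carrying human CAR and a CYP2B6 luciferase reporter; series mostly up to about 92 µM; nearly all actives have a fitted effect of over 15% in size.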 An outline of the steps:
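Cells were plated and incubated 4 hrs, then dosed with compounds at 15 concentrations. PK11195 was added to 0.75 uM final. After 24 hrs at 37 C, luciferase luminescence was measured.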

Assay [7] can be described thus: qHTS assay to identify small molecule antagonists of the estrogen related receptor signaling pathway with the pleiotropic PPARgamma coactivator (PGC) cell viability counter screen (AID 1224822; also: series mostly up to about 46 µM). Put shortly:
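Fluorescence read-out of CellTiter-Fluor after 30 min at 37 C; PGC/ERR cells, 2,000 per well, had been exposed to DMSO-dissolved compounds for 17.5 h following a 6 h pre-incubation.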

The nature of assay [8]: qHTS assay to identify small molecule agonists of the estrogen related receptor (ERR) signaling pathway (AID 1224820). An outline of the steps: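 An ERR cell line provided by NTP was seeded at 2,000 cells per well and allowed to settle for 6 h before compounds in DMSO were added. After 18 h at 37 C, luciferase activity was measured by One-Glo luminescence.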
The nature of assay [9]: qHTS assay to identify small molecule agonists of the estrogen related receptor signaling pathway with the pleiotropic PPARgamma coactivator (PGC) (AID 1224823). Put shortly:
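Compounds dissolved in DMSO are added by pin tool to PGC/ERR cells that have settled for 6 h, and incubation continues 18 h at 37 C. Reporter output is measured as One-Glo luminescence.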

The target of assay [10] is Luciferin 4-monooxygenase (Photinus pyralis) (UniProt P08659). Nature of the assay: qHTS assay to identify small molecule inhibitors of firefly luciferase (AID 1224835). Also: series mostly up to about 120 µM; nearly all actives have a fitted effect of over 25% in size. Put shortly:
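Inhibition of purified Photinus luciferase is measured by luminescence. Substrate levels (D-luciferin, ATP) sit at their KM values. Each compound is tested in a concentration series.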

Assay [11] can be described thus: qHTS assay to identify small molecule antagonists of the estrogen related receptor signaling pathway with the pleiotropic PPARgamma coactivator (PGC) from Tox21 10K library - cell viability counter screen (AID 1224840; active = well fitted cell-killing curve with a large enough effect in the repeat runs, not every such curve was filed as active; also: nearly all actives have a fitted effect of over 40% in size; also: potency is read from the fitted curve at half-maximal effect). An outline of the steps:
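Fluorescence read-out of CellTiter-Fluor viability reagent, added after cells had been exposed to compound in DMSO for 17.5 h at 37 C; 30 min development at 37 C/5% CO2. Cells: PGC/ERR line, 2,000/well.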

Assay [12] concerns the target Thyrotropin receptor (Homo sapiens) (UniProt P16473). The assay is described as follows: qHTS assay to identify small molecule agonists of the thyroid stimulating hormone receptor (TSHR) signaling pathway (AID 1224843; calls by dose curve; also: nearly all actives have a fitted effect of over 45% in size). An outline of the steps: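 Agonist activity read as cAMP rise via d2/cryptate HTRF competition, 1 h room-temperature detection, in HEK293 cells expressing TSHR. Fifteen-point titrations, each run in triplicate, with a 30 min room-temperature incubation beforehand.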

A short description of assay [13]: qHTS assay to identify small molecule agonists of the hypoxia (HIF-1) signaling pathway - cell viability counter screen (AID 1224844; calls by dose curve; also: nearly all actives have a fitted effect of over 50% in size). Put shortly:
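CellTiter-Glo luminescence read-out, 30 min RT, taken in the same wells as the beta-lactamase HRE reporter assay; HRE-bla ME-180 cells, 0.5% dialyzed FBS, 17 hr compound treatment at 37C, 5% CO2.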

Assay [14] can be described thus: qHTS assay to identify small molecule agonists of H2AX (AID 1224845; active = well fitted activation curve with a large enough effect in the signal ratio in the repeat runs, not every such curve was filed as active; the % refers to the signal ratio). Put shortly: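 Phospho-H2AX Ser139 measured by HTRF (ex 320 nm; em 665 and 620 nm) after 24 hr antibody incubation. Compounds, 15 concentrations, 0.76% DMSO, were applied to CHO-K1 cells for 3hr at 37C before lysis.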
Assay [15] concerns estrogen-related receptor alpha (ERRalpha) with PGC-1alpha coactivator, human. The assay is described as follows: qHTS assay to identify small molecule antagonists of the estrogen related receptor signaling pathway with the pleiotropic PPARgamma coactivator (PGC) (AID 1224821; calls by dose curve;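 also: series mostly up to about 46 µM; lower luminescence signal means antagonism of PGC/ERR signalling; nearly all actives have a fitted effect of over 50% in size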). An outline of the steps: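 A PGC/ERR cell line supplied by NTP is seeded, allowed 6 h at 37 C, and treated with test compounds in DMSO for 18 h. Signal is then measured as luciferase luminescence using One-Glo.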

Assay [16] can be described thus: qHTS assay to identify small molecule agonists of the hypoxia (HIF-1) signaling pathway (AID 1224846; active = well fitted activation curve with a large enough effect in the signal ratio in the repeat runs, not every such curve was filed as active; the % refers to the signal ratio). Put shortly: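 Beta-lactamase FRET read-out (CCF4-AM substrate) from ME-180 cells carrying an HRE-driven bla reporter, after 17 hrs compound exposure at 37C/5% CO2. Cells were seeded at 2,000 per well in 0.5% dialyzed FBS medium and preincubated 5 hrs.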
Assay [17] can be described thus: qHTS assay to identify small molecule agonists of the estrogen related receptor signaling pathway with the pleiotropic PPARgamma coactivator (PGC) from Tox21 10K library (AID 1224842). Also: nearly all actives have a fitted effect of over 15% in size. Put shortly:
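Luminescence from One-Glo (30 min, room temperature) measured after PGC/ERR cells had 18 h at 37 C with pinned compound (23 nL in DMSO). Cells had been seeded at 2,000 per well and pre-incubated 6 h.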

Inconclusive results are not listed. Unmarked numbers belong to inactive results. Activity calls are given as the source filed them. Unless noted, calls follow the shape of the dose curve; as a rule, active = well fitted curve in the direction sought with a large enough effect in the repeat runs; inconclusive = weak or mixed curves; inactive = no such curve, though single readings can be large; an effect the other way counts as inactive or inconclusive.
% is scaled to controls: 0 for no effect and ±100 for the full control effect.

Luciferin 4-monooxygenase (Photinus pyralis), sequence (P08659 whole entry, looked up): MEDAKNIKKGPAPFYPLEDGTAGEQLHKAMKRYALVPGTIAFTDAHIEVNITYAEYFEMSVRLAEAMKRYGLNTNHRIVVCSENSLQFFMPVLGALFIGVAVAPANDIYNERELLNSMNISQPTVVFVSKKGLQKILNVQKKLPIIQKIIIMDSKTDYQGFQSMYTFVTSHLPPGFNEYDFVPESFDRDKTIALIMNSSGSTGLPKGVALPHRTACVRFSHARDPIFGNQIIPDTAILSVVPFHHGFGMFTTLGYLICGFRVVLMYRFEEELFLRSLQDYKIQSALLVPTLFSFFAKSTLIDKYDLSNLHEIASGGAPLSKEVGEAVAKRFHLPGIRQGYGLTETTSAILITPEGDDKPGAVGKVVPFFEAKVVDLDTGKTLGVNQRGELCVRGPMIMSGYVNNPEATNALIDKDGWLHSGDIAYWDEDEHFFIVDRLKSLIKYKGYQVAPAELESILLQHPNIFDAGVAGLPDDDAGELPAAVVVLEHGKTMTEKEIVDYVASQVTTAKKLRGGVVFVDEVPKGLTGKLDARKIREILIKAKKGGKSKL
Nuclear receptor subfamily 1 group I member 3 (Homo sapiens), sequence (Q14994 whole entry, looked up): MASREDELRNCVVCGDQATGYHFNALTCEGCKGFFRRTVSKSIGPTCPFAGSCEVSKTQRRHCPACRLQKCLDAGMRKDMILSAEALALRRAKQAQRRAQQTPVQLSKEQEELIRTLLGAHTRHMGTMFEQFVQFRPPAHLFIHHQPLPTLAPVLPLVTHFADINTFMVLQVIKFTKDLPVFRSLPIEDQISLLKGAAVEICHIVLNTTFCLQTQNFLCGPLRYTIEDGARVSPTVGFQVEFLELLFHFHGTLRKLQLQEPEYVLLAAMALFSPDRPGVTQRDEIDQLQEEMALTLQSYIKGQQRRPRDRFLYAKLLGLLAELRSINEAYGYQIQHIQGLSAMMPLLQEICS
Thyrotropin receptor (Homo sapiens), sequence (P16473 whole entry, looked up): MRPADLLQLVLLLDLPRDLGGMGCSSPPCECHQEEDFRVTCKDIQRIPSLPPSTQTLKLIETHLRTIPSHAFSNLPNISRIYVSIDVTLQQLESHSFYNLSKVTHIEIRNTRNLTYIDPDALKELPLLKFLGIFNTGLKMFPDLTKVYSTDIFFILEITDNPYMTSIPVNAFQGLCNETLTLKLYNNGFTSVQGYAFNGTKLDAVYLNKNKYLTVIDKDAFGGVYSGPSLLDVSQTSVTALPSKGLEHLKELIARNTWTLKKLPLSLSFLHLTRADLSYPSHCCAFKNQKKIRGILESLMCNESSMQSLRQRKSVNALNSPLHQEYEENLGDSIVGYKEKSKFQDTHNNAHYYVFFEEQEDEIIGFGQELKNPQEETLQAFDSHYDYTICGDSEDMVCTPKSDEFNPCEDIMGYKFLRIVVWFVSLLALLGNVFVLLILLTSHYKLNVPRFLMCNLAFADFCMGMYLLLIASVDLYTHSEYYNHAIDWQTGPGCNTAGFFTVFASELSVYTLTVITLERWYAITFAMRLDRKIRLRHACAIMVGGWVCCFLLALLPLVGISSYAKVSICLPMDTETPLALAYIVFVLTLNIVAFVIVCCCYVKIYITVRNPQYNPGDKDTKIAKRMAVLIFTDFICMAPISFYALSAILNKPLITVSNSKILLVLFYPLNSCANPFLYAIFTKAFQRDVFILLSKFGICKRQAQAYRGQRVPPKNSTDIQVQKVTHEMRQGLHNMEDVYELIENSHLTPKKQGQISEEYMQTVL

`CC(=O)[C@]1(O)Cc2c(O)c3c(c(O)c2[C@@H](O[C@H]2C[C@H](N)[C@H](O)[C@H](C)O2)C1)C(=O)c1ccccc1C3=O`: the Potency result in assay [1] and in [6] was “inactive” each time. Moreover, the Potency was 1.06 µM (active) in assay [2], 2.66 µM (active) in assay [3], 2.11 µM (active) in assay [4] and 0.237 µM (active) in [5].

`CC1=C(C(=O)O)N2C(=O)[C@@H](NC(=O)C(N)C3=CCC=CC3)[C@H]2SC1` (stereo not given in full): the Potency entry in assay [1] and in [7] was “inactive” in each case.

With `C=C[C@H]1CN2CC[C@@H]1C[C@H]2[C@H](O)c1ccnc2ccc(OC)cc12`, the Potency entry in assay [1] and in assay [7] was “inactive” in each case.

Consider `CC(C)[C@H](NC(=O)OCc1ccccc1)C(=O)N[C@H](C=O)Cc1ccccc1`, for which the Potency result in [1], in [8] and in assay [9] was “inactive” throughout.

On to `CC[C@H]1OC(=O)[C@H](C)C(O[C@H]2C[C@@](C)(OC)[C@@H](O)[C@H](C)O2)[C@H](C)[C@@H](OC2O[C@H](C)C[C@H](N(C)C)[C@H]2O)[C@](C)(O)C[C@@H](C)CN(C)[C@H](C)[C@@H](O)[C@]1(C)O` (stereo not given in full), for which the Potency result in [1] and in assay [7] was “inactive” each time.

Consider `C[C@]12C=CC(=O)C=C1CC[C@@H]1C2=CC[C@]2(C)[C@@H](C(=O)CN3CCN(c4cc(N5CCCC5)nc(N5CCCC5)n4)CC3)CC[C@@H]12`, for which the Potency result in assay [1], in [7] and in assay [9] was “inactive” in each case.

As for `COc1cc2c(cc1OC)C1CC(=O)C(CC(C)C)CN1CC2` (stereo not given), the Potency entry in assay [1] and in assay [7] was “inactive” throughout.

Turning to `C=C[C@H]1CN2CC[C@@H]1C[C@@H]2[C@@H](O)c1ccnc2ccc(OC)cc12`, the Potency result in assay [1] and in assay [7] was “inactive” each time.

For the compound `c1ccc(C2CN3CCSC3=N2)cc1` (stereo not given), the Potency result in assay [1] and in assay [7] was “inactive” each time.

For `CC(C)NC[C@H](O)COc1cccc2[nH]ccc12`, the Potency result in [1] and in assay [7] was “inactive” throughout.

Turning to `CC(N)(Cc1ccc(O)c(O)c1)C(=O)O` (stereo not given), the Potency entry in assay [1] and in [7] was “inactive” in each case.

As to `Cn1c(=O)[nH]c2ncn(C)c2c1=O`, the Potency result in assay [1], in assay [7], in [2], in [10], in assay [3] and in assay [11] was “inactive” in each case. Besides, the Potency result in [12], in assay [13] and in [14] was “inactive” throughout.

With `CSC(=N)N`, the Potency result in assay [1] and in assay [7] was “inactive” in each case.

Take `Fc1ccc2[nH]c(CN3CCN(c4ccccn4)CC3)cc2c1`: the Potency result in [1], in assay [15] and in assay [7] was “inactive” in each case.

Turning to `NCC(O)c1ccc(O)c(O)c1` (stereo not given), the Potency entry in [1] and in assay [7] was “inactive” each time.

Consider `Nc1ncnc2c1ncn2[C@@H]1O[C@H](CO)C(O)[C@H]1O` (stereo not given in full), for which the Potency entry in [1] and in assay [7] was “inactive” each time.

As to `CN1CCN(CCCN2c3ccccc3Sc3ccc(C(F)(F)F)cc32)CC1`, in assay [14], the Potency entry is “inactive”.

For the compound `O=C(O)C[C@H](O)C[C@H](O)/C=C/c1c(C2CC2)nc2ccccc2c1-c1ccc(F)cc1`, the activation (H2AX phosphorylation) in assay [14] was -2.12% [at 31.6 µM]. The activation in assay [16] is 0.144% [at 15.8 µM].

Regarding `CCOC=C(C(=O)OCC)C(=O)OCC`, the Potency result in assay [2], in assay [10], in assay [3], in assay [4], in [5] and in [6] was “inactive” each time. Further, the Potency entry in assay [12], in [13], in assay [14] and in [16] was “inactive” throughout.

On to `CN[C@H]1CC[C@@H](c2ccc(Cl)c(Cl)c2)c2ccc(S(N)(=O)=O)cc21`, for which the Potency in assay [2] was 68.6 µM (active); in [3] it was 61.1 µM (active); in assay [4] it was 61.1 µM (active); in [5], 61.1 µM (active); in assay [11] it was 61.1 µM (active). Further, the Potency result in [10], in assay [6], in assay [17] and in assay [16] was “inactive” in each case.

Turning to `CC/C(=C(/c1ccc(O)cc1)c1ccc(OCCN(C)C)cc1)c1ccccc1`, the Potency in assay [2] was 32 µM (active); in assay [3] it was 40.3 µM (active); in assay [4], 32 µM (active); in assay [5] it was 35.9 µM (active). Besides, the Potency entry in assay [10], in assay [6] and in assay [17] was “inactive” each time.

Turning to `CC1CCC(C(C)(C)O)CC1` (stereo not given), the Potency entry in assay [2], in [10], in assay [3], in [4], in assay [5] and in assay [6] was “inactive” each time. The Potency result in assay [11], in assay [13], in [14] and in assay [16] was “inactive” throughout.

Source of the values: PubChem BioAssay (Tox21).
